Measurements: PubChem BioAssay AID1259418 (Broad Institute, 2018)
Screen size: about 3,400 compounds; about 840 (25%) were called active. Another 11% or so got no clear call; they are omitted.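 Rule for the calls: active = fitted half-maximal concentration of signal decrease at or below twice the sample's top tested concentration; inconclusive = flat curve between -70 and -30 percent, or poor fit; inactive = flat within 30 percent, signal rise, or potency above limit.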 These entries were drawn from the full list. Potency and affinity values are given separately.

Test: T. gondii growth inhibition with IFN-gamma, dose response, cell-based, ME49Luc, HeLa, luciferase, 72 h (AID 1259418)
Details: T. gondii ME49Luc in IFN-y HeLa, stronger effect = lower value, -100% = high-dose IFN-γ control wells; at 19.5 µM unless noted
For `O=C(c1ccc(F)cc1)N1c2ccccc2Sc2ccc(C(F)(F)F)cc21`, the max activity was -23.5% [at 0.08 µM] (inactive).
With `Cc1ccc(-c2cc(C(=O)Nc3ccc4c(c3)CCC(=O)N4)c3ccccc3n2)cc1C` the max activity was 6.1% [at 1.35 µM] (inactive).
In the case of `CCc1onc(C)c1C1CCCN1Cc1cn(CC(=O)OC)c2ccc(OC)cc12` (stereo not given), the max activity was 13.3% [at 5 µM] (inactive).
For `COc1ccc(-c2nc3c(s2)CN(C(=O)Nc2ccc(C)cc2Cl)CC3)cc1`, the max activity was 78.4% (inactive).
In the case of `O=C(c1cnccn1)N1CC(=O)N2[C@H](C1)[C@@H](c1ccc(-c3cccc(F)c3)cc1)[C@@H]2CO`, the max activity was 6.32% (inactive).
With `O=C(Nc1ccc(F)cc1)N1CC(=O)N2[C@@H](CO)[C@@H](c3ccc(C4=CCCC4)cc3)[C@@H]2C1` the max activity was 25.4% [at 10 µM] (inactive).
For `O=C(c1cnccn1)N1CC(=O)N2[C@H](CO)[C@H](c3ccc(-c4cccc(F)c4)cc3)[C@@H]2C1`, the max activity was 25.7% (inactive).
For `CCOc1ccccc1-c1noc(-c2nnn(Cc3nc(-c4ccc(OC)cc4)oc3C)c2C)n1`, the max activity was 9.41% [at 1.35 µM] (inactive).
For `COC(=O)c1ccccc1NC(=O)Nc1ccc(-c2nc(-c3ccc(C)cc3C)co2)cc1`, the max activity was 13.8% [at 0.16 µM] (inactive).
With `CSCc1noc(CN2CCCC3(C2)CN(C)C(=O)O3)n1` (stereo not given) the max activity was 41.2% (inactive).
For `COc1cc(OC)cc(-c2noc(-c3nnn(Cc4nc(-c5ccccc5OC)oc4C)c3C)n2)c1`, the max activity was 6.32% [at 0.68 µM] (inactive).
For `Cc1ccc(-c2nc(CN3CCN(C(=O)Nc4cc(Cl)ccc4C)CC3)c(C)o2)cc1`, the max activity was 11.2% [at 10 µM] (inactive).
In the case of `CCOc1ccc(-c2nc(CN3CCN(C(=O)Nc4ccc(C)c(F)c4)CC3)c(C)o2)cc1`, the max activity was 15% (inactive).
In the case of `Cc1ccc(-c2nc(CN3CCN(C(=O)Nc4cc(C)cc(C)c4)CC3)c(C)o2)cc1`, the max activity was 9.49% [at 2.6 µM] (inactive).
For `CCOc1ccc(-c2nc(CN3CCN(C(=O)Nc4ccc(C)c(C)c4)CC3)c(C)o2)cc1`, the max activity was 14.4% [at 0.35 µM] (inactive).
In the case of `CCOC(=O)CSC1=Nc2ccccc2C2=NC(CCC(=O)NCc3ccccc3OC)C(=O)N12` (stereo not given), the max activity was 28.4% [at 1.35 µM] (inactive).
For `CC(C)N1CCC2(CC1)CC(COCC1CC1)N(c1ncccn1)C2` (stereo not given), the max activity was 22.4% (inactive).
For `O=C(CCC1CCCC1)N1CCC2(CC1)Nc1cc(F)ccc1-n1cccc12`, the max activity was 4.37% (inactive).
With `CC(C)[C@H](CO)Nc1nc(Nc2ccc(C(=O)O)c(Cl)c2)c2ncn(C(C)C)c2n1` the max activity was 10.1% [at 10 µM] (inactive).
With `Cc1nc(-c2ccc(F)cc2)sc1-c1ccc(SCc2ccc(Br)cc2)nn1` the max activity was 10.9% [at 1.35 µM] (inactive).
